Values joined by “and” are separate entries in the source; they are usually repeats but may differ in a detail not shown here. Equal entries are not always repeated. Inconclusive results are not listed. A call without a number means that no potency is given here. Active and inactive are the calls of the source. Unless noted, the call rests on the fitted dose curve; in most records, active means well fitted curve in the direction sought with a large enough effect; inconclusive means small, poorly fitted or top-dose-only effect, or another doubt; inactive means no such curve, though single readings can be large; an effect the other way counts as inactive or inconclusive.
How the values were obtained:
[1] = tested on: Zika virus NS2B-NS3 protease (linked construct); experiment: Primary screen NINDS Rhodamine qHTS for Zika virus inhibitors (AID 1347160); further: nearly all actives have a fitted effect of over 55% in size
Outline: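 Purified linked NS2B-NS3 protease (NS2B hydrophilic domain joined to NS3 protease by flexible linker), 25 nM in 10 mM Tris-HCl pH 8.0, 0.01% Tween 20. Compounds titrated, 15 min preincubation at room temperature; 1.5 microM Rhodamine110 substrate, FITC fluorescence change over 15 min.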

[2] = biological target: Calcium and integrin-binding protein 1 (Homo sapiens) (UniProt Q99828); experiment: Primary qHTS for Identification of Calcium Integrin Binding Protein 1 (CIB1) Competitor (AID 1508620);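 further: GST tagged CIB1 binding a fluorescein labelled alphaIIb integrin peptide tracer; top concentration of the series differs between compounds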
Chain of Calcium and integrin-binding protein 1 (Homo sapiens) (Q99828 whole entry, looked up): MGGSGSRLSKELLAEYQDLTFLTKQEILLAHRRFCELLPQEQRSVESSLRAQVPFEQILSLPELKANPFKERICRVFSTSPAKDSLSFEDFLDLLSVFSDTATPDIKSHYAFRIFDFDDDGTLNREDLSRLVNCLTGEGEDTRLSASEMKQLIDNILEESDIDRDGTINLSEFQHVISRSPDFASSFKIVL
Outline: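 Fluorescence polarization competition: CIB1-GST (1 uM final) preincubated with compound 15 min at room temperature, then FITC-labeled alphaIIb peptide (100 nM final) added for another 15 min. Polarization read at Ex 480/Em 540.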

[3] = Primary qHTS for inhibitors of nuclear receptor binding SET domain protein 2 (NSD2) in an isogenic RCH-ACV NSD2 p.E1099K mutant (9B) (AID 1645876); further: nearly all actives have a fitted effect of over 70% in size; further: potency means the concentration at half of the fitted maximal effect
[4] = Primary qHTS for inhibitors of nuclear receptor binding SET domain protein 2 (NSD2) in an RCH-ACV wild type WT cells (2C) (AID 1645877); further: nearly all actives have a fitted effect of over 70% in size; further: potency means the concentration at half of the fitted maximal effect
[5] = biological target: Glutathione peroxidase 1 (Homo sapiens) (UniProt P07203); experiment: Primary qHTS Assay for Inhibitors of Recombinant Selenoprotein Glutathione Peroxidase 1 (GPX1) (AID 1845191); further: nearly all actives have a fitted effect of over 65% in size
Chain of Glutathione peroxidase 1 (Homo sapiens) (P07203 whole entry, looked up): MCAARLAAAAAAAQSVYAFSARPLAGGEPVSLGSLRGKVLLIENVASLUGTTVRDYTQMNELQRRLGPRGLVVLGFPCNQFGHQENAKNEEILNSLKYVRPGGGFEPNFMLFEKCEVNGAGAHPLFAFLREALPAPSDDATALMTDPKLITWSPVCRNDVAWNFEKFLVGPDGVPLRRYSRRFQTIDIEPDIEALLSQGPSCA
Outline: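 Recombinant GPX1 (10 nM final) was preincubated with compound for 30 min at room temperature, then reacted with 1 mM GSH, 0.5 mM CHP, 0.5 mM NADPH and 100 nM glutathione reductase; NADPH fluorescence (340/450 nm) was read at 0 and 15 min.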

[6] = tested on: Nanoluciferase (engineered Oplophorus gracilirostris luciferase); experiment: Primary Nanoluciferase (NLuc) qHTS assay for identification of artifact compounds. (AID 1845222)
Outline: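 Luminescence read-out of secreted NLuc in S16 cell conditioned medium (1:55); compounds tested with 15 min RT preincubation, then Nano-Glo substrate 1:100, 5 min. % inhibition vs no-enzyme and DMSO controls, 4-parameter Hill fit.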

CASKI = experiment: Primary qHTS to identify gynecologic anti-cancer compounds using libraries of approved drugs and bioactive compounds (AID 1345084); settings: Gynecologic cancer cell panel viability, ATPlite luminescence, 48 h; series mostly up to 57.5 µM; further: nearly all actives have a fitted effect of over 55% in size; further: potency means the concentration at half of the fitted maximal effect
Outline: (§1)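 Five-point cytotoxicity, 48 h drug exposure at 37 C, 5% CO2, on cells seeded 16 h beforehand. ATP content read by ATPlite luminescence.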

Es-2 = experiment: as above; settings: Gynecologic cancer cell panel viability, ATPlite luminescence, 48 h; series mostly up to 57.5 µM
Outline: as §1

HeLa = experiment: as above; settings: Gynecologic cancer cell panel viability, ATPlite luminescence, 48 h; series mostly up to 57.5 µM
Outline: as §1

Hek293T = experiment: as above; settings: Gynecologic cancer cell panel viability, ATPlite luminescence, 48 h, control line for the selectivity index; series mostly up to 57.5 µM
Outline: as §1

JEG-3 = experiment: as above; settings: Gynecologic cancer cell panel viability, ATPlite luminescence, 48 h; series mostly up to 57.5 µM
Outline: as §1

OV90 = experiment: as above; settings: Gynecologic cancer cell panel viability, ATPlite luminescence, 48 h; series mostly up to 57.5 µM
Outline: as §1

Tov-21-G = experiment: as above; settings: Gynecologic cancer cell panel viability, ATPlite luminescence, 48 h; series mostly up to 57.5 µM
Outline: as §1

Tov112D = experiment: as above; settings: Gynecologic cancer cell panel viability, ATPlite luminescence, 48 h; series mostly up to 57.5 µM
Outline: as §1

[7] = P-glycoprotein substrates identified in KB-8-5-11 adenocarcinoma cell line, qHTS therapeutic library screen (AID 1346987); further: nearly all actives have a fitted effect of over 65% in size; further: potency means the concentration at half of the fitted maximal effect
Outline: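 P-gp-mediated resistance screen: KB-8-5-11 cells treated 72 h with compounds in dose-response. CellTiter-Glo viability.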

[8] = biological target: Phospholipid hydroperoxide glutathione peroxidase GPX4 (Homo sapiens) (UniProt P36969); experiment: Primary qHTS Assay for Inhibitors of Recombinant Selenoprotein Glutathione Peroxidase 4 (GPX4) (AID 1845192); settings: outcome: dose series up to 50 µM unless noted; further: nearly all actives have a fitted effect of over 65% in size; further: potency means the concentration at half of the fitted maximal effect
Chain of Phospholipid hydroperoxide glutathione peroxidase GPX4 (Homo sapiens) (P36969 whole entry, looked up): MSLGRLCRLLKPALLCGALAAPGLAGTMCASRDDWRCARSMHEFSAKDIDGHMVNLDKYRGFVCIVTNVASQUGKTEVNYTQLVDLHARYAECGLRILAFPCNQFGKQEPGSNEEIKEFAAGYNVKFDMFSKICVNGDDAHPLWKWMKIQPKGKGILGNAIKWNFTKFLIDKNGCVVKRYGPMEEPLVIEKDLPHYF
Outline: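 GR-coupled readout: 100 nM GR, 1 mM GSH, 0.5 mM NADPH; NADPH fluorescence (ex 340/em 450 nm) read at t=0 and after 15 min RT. GPX4 200 nM, preincubated 30 min with compound; substrate 0.5 mM CHP.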

[9] = biological target: Luciferin 4-monooxygenase (Photinus pyralis) (UniProt P08659); experiment: Primary firefly luciferase (FLuc) qHTS assay for identification of artifact compounds. (AID 1845220); further: nearly all actives have a fitted effect of over 60% in size
Outline: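 qHTS, 15 min compound preincubation with substrate (10 uM luciferin, 10 uM ATP) at RT, then 10 nM FLuc; 5 min; luminescence; % inhibition vs no-enzyme/DMSO controls, 4-parameter Hill fit.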

[10] = Primary fluorescence-based thiol-reactive (MSTI) qHTS assay for identification of artifact compounds. (AID 1845221);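 further: thiol-reactive compounds lower the probe fluorescence signal; nearly all actives have a fitted effect of over 65% in size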
Outline: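 Thiol-reactive compounds detected by quenching of 4 uM MSTI fluorescence (525/598 nm) after 1 h room-temperature dark incubation in PBS pH 7.4, 2% DMSO. qHTS titration; percent inhibition Hill-fitted against Acetyl-MSTI/MSTI controls.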

C33A = experiment: Primary qHTS to identify gynecologic anti-cancer compounds using libraries of approved drugs and bioactive compounds (AID 1345084); settings: Gynecologic cancer cell panel viability, ATPlite luminescence, 48 h; series mostly up to 57.5 µM; further: nearly all actives have a fitted effect of over 55% in size; further: potency means the concentration at half of the fitted maximal effect
Outline: as §1

[11] = qHTS drug screen for cell cycle checkpoint inhibitors in PARPi-resistant BRCA-mutant ovarian cancer cell lines. (AID 1963452; calls by dose curve); settings: PEO1/OlaR viability, CellTiter-Glo luminescence, 96 h, stronger effect = lower value
Outline: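 PEO1, PEO4 and PEO1/OlaR ovarian cancer cells, 600 per well, exposed 96 h at 37C to a dilution series. Viability read by CellTiter-Glo luminescence, normalized to DMSO and empty wells; activity summarized as Z-AUC.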

[12] = measured here: PEO1 parental Z-AUC

COc1ccc(NC(=O)N2CCc3c2ccc2ccccc32)cc1N1CCN(C)CC1
Potency [1]: inactive | outcome [2]: inactive | Potency [3]: 14.5 µM (active) | Potency [4]: 14.5 µM (active) | Potency [5]: inactive | Potency [6]: inactive | Potency (CASKI): inactive | Potency (Es-2): inactive | Potency (HeLa): inactive | Potency (Hek293T): inactive | Potency (JEG-3): inactive | Potency (OV90): inactive | Potency (Tov-21-G): inactive | Potency (Tov112D): inactive

CC[C@]1(O)C[C@H]2CN(CCC3C(=Nc4ccccc43)[C@@](C(=O)OC)(c3cc4c(cc3OC)N(C)[C@H]3[C@@](O)(C(N)=O)[C@H](O)[C@]5(CC)C=CCN6CC[C@]43[C@@H]65)C2)C1 (some centres undefined)
Potency [7]: 3.66 µM (active) | Potency [1]: inactive | outcome [2]: inactive | Potency [3]: 0.0515 µM (active) | Potency [4]: 0.023 µM (active) | Potency [8]: inactive | Potency [6]: inactive | Potency (CASKI): 0.199 µM (active) | Potency (Es-2): 0.794 µM (active) | Potency (HeLa): 0.398 µM (active) | Potency (JEG-3): 0.1 µM (active) | Potency (OV90): 5.01 µM (active) | Potency (Tov-21-G): 0.316 µM (active) | Potency (Tov112D): 0.1 µM (active)

CCOC(=O)c1cnn(-c2ccc(NC(=O)C(Cl)=C(Cl)Cl)cc2)c1C(F)(F)F
Potency [1]: inactive | outcome [2]: inactive | Potency [3]: 11.5 µM (active) | Potency [4]: 6.49 µM (active) | Potency [5]: inactive | Potency [8]: inactive | Potency [9]: inactive | Potency [10]: inactive | Potency [6]: inactive | Potency (Es-2): inactive | Potency (HeLa): inactive | Potency (Hek293T): inactive

CCN1CCC[C@@H]1CNC(=O)c1ccc2c(c1)NC(=O)/C(=C/c1ccccc1F)S2
Potency [1]: inactive | outcome [2]: inactive | Potency [3]: 4.59 µM (active) | Potency [4]: 5.15 µM (active) | Potency [5]: inactive | Potency [8]: inactive | Potency [9]: inactive | Potency [10]: inactive | Potency (C33A): inactive | Potency (Es-2): inactive | Potency (HeLa): inactive | Potency (Hek293T): inactive | Potency (JEG-3): inactive | Potency (Tov-21-G): inactive | Potency (Tov112D): inactive

CC1(C)CC[C@]2(C(=O)OC3OC(CO)C(O)C(O)C3O)CC[C@]3(C)C(=CCC4[C@@]5(C)CC[C@H](OC6OC(C(=O)O)C(O)C(O)C6O)C(CO)(CO)C5CC[C@]43C)[C@@H]2C1 (some centres undefined)
outcome [7]: inactive [at 9.29 µM] | Potency [1]: inactive | outcome [2]: inactive | Potency [3]: 0.869 µM (active) | Potency [4]: 0.435 µM (active) | Potency [5]: inactive | Potency [8]: inactive | activity change, negative = thiol reactive [10]: 84.5% [at 11.5 µM] (inactive) | activity, negative = inhibition [6]: -2.38% [at 11.6 µM] (inactive) | activity change, negative = cytotoxicity (HeLa): -15.8% [at 11.6 µM] (inactive) | activity change, negative = cytotoxicity (Hek293T): -26.5% [at 11.6 µM] (inactive) | activity change, negative = cytotoxicity (OV90): -19.7% [at 11.6 µM] (inactive) | activity change, negative = cytotoxicity (Tov-21-G): -29.8% [at 11.6 µM] (inactive) | activity change, negative = cytotoxicity (Tov112D): -7.53% [at 11.6 µM] (inactive)

O=C(Nc1ncc(SCCN2CCCC2)s1)C1(c2ccc(S(=O)(=O)C3CC3)cc2)CC1C1CCCCC1 (centres undefined)
Potency [1]: inactive | outcome [2]: inactive | Potency [3]: 16.3 µM (active) | Potency [4]: 12.9 µM (active) | Potency [5]: inactive | Potency [9]: inactive | Potency [10]: inactive | Potency [6]: inactive | Potency (CASKI): inactive | Potency (Es-2): inactive | Potency (HeLa): inactive | Potency (Hek293T): inactive | Potency (JEG-3): inactive | Potency (OV90): inactive | Potency (Tov-21-G): inactive | Potency (Tov112D): inactive

Cc1[nH]c(/C=C2\C(=O)Nc3ccc(F)cc32)c(C)c1C(=O)NC[C@H](O)CN1CCOCC1
Potency [1]: inactive | outcome [2]: inactive | Potency [3]: 6.49 µM (active) and 9.34 µM (active) | Potency [4]: 6.49 µM (active) and 10.5 µM (active) | Potency [5]: inactive | Potency [8]: inactive | Potency [9]: inactive | Z-AUC [11]: -1.33 (inactive) | Z-AUC [11, 12]: 0.846 | Z-AUC ([11]; measured here: PEO4 Z-AUC): 0.0211 | Potency (C33A): inactive | Potency (CASKI): inactive | Potency (Hek293T): inactive | Potency (JEG-3): inactive | Potency (OV90): inactive | Potency (Tov112D): inactive

CC1OC2OC3C(OCC(O)C3O)OC(=O)C34CCC(C)(C)CC3C3=CCC5C6(C)CC(O)C(OC7OC(CO)C(O)C(O)C7OC7OCC(OC(=O)CC(C)(O)CC(=O)OC1C(OC1OCC(O)C(O)C1O)C2O)C(O)C7O)C(C)(CO)C6CCC5(C)C3(C)CC4O (centres undefined)
Potency [1]: inactive | outcome [2]: inactive | Potency [3]: 2.52 µM (active) | Potency [4]: 3.17 µM (active) | Potency [5]: inactive | Potency [9]: inactive | Potency [10]: inactive | Potency [6]: inactive | Potency (JEG-3): inactive | Potency (OV90): 10 µM (active)

N#Cc1ccc(-c2ccc(NC(=O)Nc3ccc(-c4ccnc5nc[nH]c45)cc3)cc2)cc1
Potency [1]: inactive | Potency [9]: inactive | Potency [10]: inactive | Potency [6]: inactive | Potency (C33A): 5.01 µM (active)

C=C(C)C(=O)O[C@H]1[C@H]2C(=C)C(=O)O[C@@H]2C[C@@H](C)[C@@H]2O[C@@H]2C(=O)[C@](C)(O)[C@@H]1OC(C)=O
outcome [2]: inactive | Potency [3]: 2.82 µM (active) | Potency [4]: 1.42 µM (active) | Potency [5]: inactive | Potency [8]: inactive | Potency [9]: inactive | Potency [6]: inactive | Potency (HeLa): inactive | Potency (Hek293T): 10 µM (active) | Potency (OV90): inactive | Potency (Tov112D): inactive

COc1ccc(C(=O)Nc2sc3c(c2C(N)=O)CCCC3)cc1OC
Potency [7]: inactive | Potency [3]: inactive | Potency [4]: inactive | Potency [5]: inactive

COc1cc([C@@H]2c3cc4c(cc3C(O[C@@H]3O[C@@H]5CO[C@@H](C)O[C@H]5[C@H](O)[C@H]3O)C3COC(=O)[C@@H]32)OCO4)cc(OC)c1OP(=O)(O)O (some centres undefined)
Potency [7]: 18.4 µM (active)

NCCNCCN
Potency [7]: inactive

CC(C)=CCC/C(C)=C/CC/C(C)=C/CSc1ccccc1C(=O)O
Potency [7]: inactive | Potency [3]: inactive | Potency [4]: inactive | Potency [5]: inactive | Potency [8]: 16.1 µM (active) | Z-AUC [11]: 0.993 (inactive) | Z-AUC [11, 12]: 0.837 | Z-AUC ([11]; measured here: PEO4 Z-AUC): 0.897

COc1cc(OC)cc(N(CCNC(C)C)c2ccc3ncc(-c4cnn(C)c4)nc3c2)c1
Potency [7]: 18.4 µM (active) | Potency [3]: 11.8 µM (active) | Potency [4]: 10.5 µM (active) | Potency [5]: inactive | Potency [8]: inactive | Z-AUC [11]: -0.272 (inactive) | Z-AUC [11, 12]: -0.0954 | Z-AUC ([11]; measured here: PEO4 Z-AUC): -0.145

From PubChem BioAssay (NCATS)
